This is a sample that favours compounds with a hit; in the whole collection about 5.7% have one here.
KB-V1 MDR tox: kills drug-selected multidrug resistant KB-V1 cells; KB-V1 MDR cells viability, CellTiter-Glo, 72 h; Potency, µM (titrated, usually from 46.1 µM), hits mostly cytotoxic; actives 3.4% (n = 400,000); note: potency is the fitted concentration of half-maximal effect; nearly all actives have a fitted effect of over 60% in size
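Cytotoxicity toward P-gp-expressing KB-V1 cells was determined as loss of CellTiter-Glo luminescence after 72 h at 37 degrees C. Compounds were tested in quantitative HTS format across a concentration range, with curves fitted to normalized data.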
KB-3-1 cytotox: KB-3-1 parental cell cytotoxicity; KB-3-1 viability, CellTiter-Glo ATP luminescence, 72 h; Potency, µM (titrated, usually from 46.1 µM), most hits filed as cytotoxic; actives 1.4% (n = 400,000); AID 1347075; note: potency is the fitted concentration of half-maximal effect; nearly all actives have a fitted effect of over 60% in size
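KB-3-1 cells, DMEM (no phenol red) + 10% FBS; compound by pin transfer, 72 h, 37 °C. Readout: CellTiter-Glo luminescence after 10 min. Data normalized, curve-fitted.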
Nrf2 inh: blocks Nrf2 signaling; AID 504444; Potency, µM (titrated, usually from 46 µM), without a hit: at the highest dose activity change, negative = inhibition, hits mostly inhibitors; A549 ARE-Fluc reporter, luciferase luminescence, 18-24 h; actives 2.1% (n = 360,000); note: potency is the fitted concentration of half-maximal effect; nearly all actives have a fitted effect of over 60% in size
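Two sequential reads on A549 ARE_Fluc cells exposed to compound for 18-24 h: a CellTiter-Fluor fluorescence read for viability, then a luciferase luminescence read for Nrf2/ARE activity.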
Giardia killer: Giardia lamblia killing; activity change, % at 7.66 µM, hits read low; Giardia lamblia trophozoite viability; actives 0.15% (n = 340,000); AID 540267; in the data active = activity change below about -80%; inconclusive = between about -30% and that limit;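 note: parasites exposed to compound for two days anaerobically before the ATP read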
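Giardia trophozoites, 100 cells per well, were exposed to compounds for 48 hrs at 37 deg C under anaerobic conditions; viability was then read as ATP content by bioluminescence after 15-30 min at room temperature.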
PI4K2A block: inhibitors of human PI4K2A. Q9BTU6. purified PI4K2A, ADP-Glo luminescence, 1 h; stronger effect = lower value. activity change, negative = inhibition, % at 76.9 µM. actives 0.13% (n = 420,000); in the data active = activity change below about -50%; inconclusive = mostly about -30% to -49%;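 note: -100% = wells without enzyme as full effect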
Target sequence (Q9BTU6 whole entry, looked up): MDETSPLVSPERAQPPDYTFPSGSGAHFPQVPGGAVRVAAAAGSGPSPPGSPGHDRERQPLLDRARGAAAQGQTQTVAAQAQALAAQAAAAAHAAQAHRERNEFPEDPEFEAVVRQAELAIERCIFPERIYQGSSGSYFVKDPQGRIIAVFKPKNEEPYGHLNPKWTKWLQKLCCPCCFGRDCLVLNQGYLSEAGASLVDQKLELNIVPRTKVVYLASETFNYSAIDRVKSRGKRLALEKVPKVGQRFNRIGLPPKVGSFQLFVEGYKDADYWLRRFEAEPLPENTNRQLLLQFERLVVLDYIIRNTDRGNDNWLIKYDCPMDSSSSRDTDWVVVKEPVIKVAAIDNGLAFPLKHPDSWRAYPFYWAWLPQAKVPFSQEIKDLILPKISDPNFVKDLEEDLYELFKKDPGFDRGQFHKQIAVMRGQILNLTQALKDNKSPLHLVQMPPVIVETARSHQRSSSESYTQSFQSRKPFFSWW
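In this quantitative HTS, ADP production by PI4K2A was quantified luminescently after 1 h at ambient temperature; 100 microM adenosine served as plate-quality control.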
A549 tox-1: counter-screen for Nrf2 inhibitors: cytotoxicity in A549 cells; Potency, µM (top dose mostly 46 µM), without a hit: at the highest dose activity change, negative = cytotoxicity, most hits filed as inhibitors; AID 504648; A549 ARE-Fluc cells, CellTiter-Fluor viability, 18-24 h; actives 0.16% (n = 390,000); note: potency is the fitted concentration of half-maximal effect
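A549 ARE-Fluc cells in 5% FBS OPTI-MEM, 5000 cells/well, rested 2 h then exposed to compounds in concentration-response for 18-24 h at 37 °C. Viability by CellTiter-Fluor fluorescence (Ex 405/Em 525) after 30 min; luciferase luminescence (BugLite, 15 min, RT) read afterwards.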
FLuc enzyme inh: blocks purified firefly luciferase in Nrf2 counterscreen; purified firefly luciferase, luminescence inhibition; actives 4% (n = 1,400); shares compounds with Nrf2 inh; Potency, µM (doses to about 57.5 µM), without a hit: at the top dose activity change, negative = inhibition, usual class: inhibitors; note: potency is the fitted concentration of half-maximal effect; nearly all actives have a fitted effect of over 65% in size
A549 tox-2: counter-screen for Nrf2 inhibitors: cytotoxicity in A549 ARE cells; shares compounds with Nrf2 inh; Potency, µM (top dose mostly 46.1 µM), for the others: at the top dose activity change, negative = cytotoxicity, most hits filed as inhibitors; actives 2% (n = 1,400); A549 ARE-Fluc cells, cytotoxicity counterscreen;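 note: potency is the fitted concentration of half-maximal effect; cells exposed to compounds for 18 to 24 hours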
ARE-Fluc inh: reduces Nrf2 ARE reporter signal in A549 cells; shares compounds with Nrf2 inh; A549 ARE-firefly luciferase reporter, luminescence; Potency, µM (doses to about 46.1 µM), inactives show at the highest dose activity change, negative = inhibition, actives largely listed as inhibitors; actives 74% (n = 1,400); AID 720524; note: potency is the fitted concentration of half-maximal effect; nearly all actives have a fitted effect of over 65% in size
* = called active by the depositor; i = inactive; ? = inconclusive; nt = no result shown. Unless noted, calls come from the whole dose curve; as a rule, active = well fitted curve in the direction sought with a large enough effect; inconclusive = small, poorly fitted or top-dose-only effect, or another doubt; inactive = no such curve, though single readings can be large; an effect the other way counts as inactive or inconclusive. Unless noted, % is set by controls: 0 for no effect and ±100 for the full control effect.

SMILES	KB-V1 MDR tox	KB-3-1 cytotox	Nrf2 inh	Giardia killer	PI4K2A block	A549 tox-1	FLuc enzyme inh	A549 tox-2	ARE-Fluc inh
COc1ccc(OCc2nnc3n2N=C(c2ccccc2)CS3)cc1	i	i	nt	nt	nt	nt	nt	nt	nt
Cc1cc(/C=C(\C#N)C(=O)Nc2ccc(Cl)cc2)c(C)n1-c1ccc(N2CCOCC2)c([N+](=O)[O-])c1	i	i	5.17µM*	0.1	6.6	-22.6%	1.9%	-10.2%	4.61µM*
COC(=O)C[C@H]1c2ccccc2S(=O)(=O)N1c1ccc(N(C)C)cc1	?	i	nt	nt	nt	nt	nt	nt	nt
COc1ccc(NC(=O)CN(C)C(=O)c2cccc(S(=O)(=O)N3CCCc4ccccc43)c2)cc1	i	i	-1.2%	5.3	4.2	-11.9%	nt	nt	nt
CC(O)CN(C)CC/C=C1/c2ccccc2CSc2ccccc21 (centres undefined)	i	i	-0.6%	-0.9	-1.0	5.9%	nt	nt	nt
Cc1cccc(-n2ncc3c2CCCC3NC(=O)C2(C(N)=O)CC2)c1C (centres undefined)	i	?	2.31µM*	-20.1	-1.2	-8.2%	-1.9%	-4.9%	3.66µM*
COc1ccc(/C=C2\SC(=O)N(CCCC(=O)Nc3cc(Cl)ccc3C(=O)O)C2=O)cc1	i	i	0.731µM*	-24.1	-0.2	-9.7%	12µM*	-5.7%	1.46µM*
CC(C)NC(=O)N[C@H]1C[C@@H]2O[C@H](CO)CC[C@@H]2O[C@@H]1CCc1ccc(-c2ccc(F)cc2)cc1	nt	nt	nt	nt	-0.9	nt	nt	nt	nt
COc1ccc(N2CCN(C3CCCN(S(=O)(=O)c4ccccc4)C3)CC2)cc1 (centres undefined)	nt	nt	-11.5%	-3.0	-1.5	12.5%	nt	nt	nt
O=C(O)c1cc(O)c2c(c1)[C@@H]([C@H]1c3cc(C(=O)O)cc(O)c3C(=O)c3c(O[C@@H]4O[C@H](CO)[C@@H](O)[C@H](O)[C@H]4O)cccc31)c1cccc(O[C@@H]3O[C@H](CO)[C@@H](O)[C@H](O)[C@H]3O)c1C2=O	i	i	5.6%	-15.3	-63.5*	-23.3%	nt	nt	nt
COc1ccc(NC(=O)Cn2c(=O)nc(-c3ccccc3)c3ccccc32)cc1OC	nt	nt	nt	nt	4.4	0.0%	nt	nt	nt
Cc1cccc(OCC(=O)Nc2ccccc2N2CCCC2)c1C	?	?	1.1%	10.8	-3.5	1.8%	nt	nt	nt
COC(=O)c1cn(CC(=O)N2CCCCCC2)c2ccccc12	i	i	2.7%	18.3	2.0	0.4%	nt	nt	nt
Cc1ccc(C(C2=C(O)CC(C)(C)CC2=O)C2C(=O)CC(C)(C)CC2=O)s1 (centres undefined)	i	i	-9.8%	-10.7	?	-12.5%	nt	nt	nt
Cc1ccc(F)c(C2C3C=CCC(C)C3C(=O)N2Cc2ccccc2)c1 (centres undefined)	nt	nt	?	-12.8	nt	-12.0%	nt	nt	nt
C=CC[n+]1ccc(/C=C2\C=Cc3cc(C)ccc3N2CC)c2ccccc21	i	8.2µM*	7.31µM*	22.5	-20.5	?	?	?	nt
COc1ccc(CNc2ncnc3onc(C)c23)cc1	nt	nt	4.11µM*	nt	5.3	1.8%	-1.4%	0.7%	?
O=[N+]([O-])c1ccc(N/N=C/c2sc(N3CCOCC3)nc2-c2ccccc2)c(S(=O)(=O)Nc2ccc(Cl)cc2)c1	i	2.31µM*	1.46µM*	3.1	-0.3	2.59µM*	-23.1%	?	3.26µM*
CC1=C(C(=O)OCc2ccc3c(c2)OCO3)C(c2ccc(F)cc2)NC(=O)N1 (centres undefined)	8.2µM*	14.6µM*	4.11µM*	31.2	7.5	-20.6%	1.3%	-10.6%	8.2µM*
CCCC(C)NC(=O)COc1ccc(Sc2ccc(OCC(=O)NC(C)CCC)cc2)cc1 (centres undefined)	?	?	3.66µM*	-7.6	5.3	-0.3%	3.7%	-0.5%	nt
COc1cccc(NC(=O)CC(C)S(=O)(=O)c2ccc3c(c2)NC(=O)CO3)c1 (centres undefined)	i	i	-13.4%	nt	-0.4	14.8%	nt	nt	nt
Cc1ccc(NC(=O)COc2ccc(N(C)C(=O)C(C)(C)C)cc2)cc1S(=O)(=O)N1CCCCC1	18.4µM*	16.4µM*	3.66µM*	4.1	-3.9	?	-15.2%	?	5.17µM*
COc1ccc(Nc2nc(-c3cccs3)nc3ccccc23)cc1S(=O)(=O)N1CCOCC1	?	?	9.2µM*	10.2	6.5	?	-20.6%	?	?
COc1ccccc1-[n+]1c(C)cc(/C=C2\Sc3ccccc3N2C)cc1C	9.2µM*	0.291µM*	4.11µM*	-17.5	0.7	?	0.536µM*	?	0.259µM*
N=c1oc2ccccc2cc1-c1nc(-c2ccccc2)cs1	23.1µM*	i	44.7%	4.3	-0.9	17.0%	nt	nt	nt
SMILES	KB-V1 MDR tox	KB-3-1 cytotox	Nrf2 inh	Giardia killer	PI4K2A block	A549 tox-1	FLuc enzyme inh	A549 tox-2	ARE-Fluc inh
Cc1ccccc1/C=C/c1cccc[n+]1C	i	?	1.84µM*	7.1	-4.2	-28.8%	2.4%	-28.3%	4.11µM*
Cc1cc(C)c(C#N)c(N2CCN(Cc3ccc4c(c3)OCO4)CC2)n1	?	i	-26.6%	-1.4	-11.1	2.6%	nt	nt	nt
Cc1ccc(-c2nn3c(-c4ccc(C)cc4)nnc3c3ccccc23)cc1	nt	nt	2.1%	nt	2.1	-1.1%	nt	nt	nt
CC(C)(C)c1ccc(-n2ncc3c2CCCC3NC(=O)c2ccncc2)cc1 (centres undefined)	?	?	2.59µM*	7.4	2.0	-12.2%	?	-5.5%	8.2µM*
COCCNC(=O)C[C@H]1CC[C@H]2[C@@H](COc3ccc(NC(=O)Nc4cccc(F)c4)cc3C(=O)N2C)O1	nt	nt	nt	nt	-9.8	nt	nt	nt	nt
CCN(CC)S(=O)(=O)c1cc(NC(=O)c2ccc(-n3cncn3)c([N+](=O)[O-])c2)ccc1C	nt	nt	4.11µM*	0.6	-3.3	?	0.6%	-9.9%	6.51µM*
Cc1cc(C)c(CN2CCN(C(=O)Cn3cnc4c(OCc5ccccc5)ncnc43)CC2)c(C)c1	i	?	3.66µM*	-3.8	0.3	-13.9%	1.7%	-11.1%	6.51µM*
O=C(NC1CCCc2c1cnn2-c1cc(F)cc(F)c1)c1ccncc1 (centres undefined)	i	i	-4.8%	12.0	1.4	8.1%	nt	nt	nt
COC(=O)[C@]12C[C@H](CC(=O)NCc3cccc4ccccc34)C(=O)N(CCC3=CCCCC3)C1=C[C@H](C1CCCC1)O[C@@H]2C	nt	nt	nt	nt	-0.7	nt	nt	nt	nt
